These results are taken from PubChem BioAssay.

The nature of assay [1]: resazurin metabolic signal in HepG2 cells – cell-based, resazurin fluorescence, 24 h, PK04 Diversity Set, profiling panel (AID 1172). The conditions noted are these: HepG2 viability, higher = more signal.
Assay [2] in a line: budding yeast growth changes without added modifier – OD600, strain BY4716, 24 h, basal condition, primary screen (AID 1173). The conditions noted are these: S. cerevisiae BY4716 growth, OD600, 24 h; higher = more signal, called active from +8 up or from −8 down.
The nature of assay [3]: viability profiling in MM1S myeloma cells – cell-based, resazurin fluorescence, basal, 24 h, PK04 Diversity Set, profiling panel (AID 1174).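 Further: MM1S multiple myeloma cell line.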 As to conditions: higher = more signal, called active from +8 up or from −8 down. Background: The colour change of resazurin is a common sign of viable cells or microbes.
Assay [4] addresses Dihydroorotate dehydrogenase (quinone), mitochondrial (Plasmodium falciparum (isolate 3D7)) (UniProt Q08210). Briefly: inhibition of P. falciparum DHODH – biochemical, C-terminal His tag, absorbance 600 nm, primary screen (AID 1175).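 Further: recombinant parasite enzyme with a five histidine tag at its C terminus.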 As to conditions: PfDHODH enzyme, DCIP absorbance 600 nm; higher = more signal, called active from +8 up or from −8 down.
Assay [5] is described as follows: inhibition of PAO1 biofilm formation – strain PAO1, LB-PBS medium, absorbance 600 nm, primary screen (AID 1176). As to conditions: P. aeruginosa PAO1 growth/biofilm, A600, 12 h; higher = more signal.
Assay [6] is described as follows: growth modulation of vineyard yeast isolate – strain RM11-1a, OD600, basal, 24 h, primary screen (AID 1177).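 Further: cultures grown under basal conditions with no added stressor.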 The conditions noted are these: S. cerevisiae RM11-1a growth, OD600, 24 h; higher = more signal, called active from +8 up or from −8 down.
A short description of assay [7]: growth of efflux-deficient E. coli DRC39 – strain DRC39, OD650, 24 h, E. coli filamentation inducers, primary screen (AID 1178).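 Further: growth measured as culture turbidity by optical density at 650 nm.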 As to conditions: E. coli DRC39 acrAB, higher = more signal, called active from +8 up or from −8 down.
Assay [8] can be described thus: growth of efflux-deficient E. coli DRC39 – strain DRC39, OD650, 48 h, E. coli filamentation inducers, primary screen (AID 1179).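 Further: screen aims at cell division blockers that make cells filament.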 As to conditions: E. coli DRC39 delta-acrAB growth, higher = more signal, called active from +8 up or from −8 down.
Assay [9] in a line: viability profiling in RPMI8226 myeloma cells – cell-based, resazurin fluorescence, basal, 24 h, PK04 Diversity Set, profiling panel (AID 1180).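 Further: RPMI8826 multiple myeloma cell line at 5000 cells per well.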 As to conditions: higher = more signal.
Assay [10] has as its target E3 ubiquitin-protein ligase XIAP (Homo sapiens) (UniProt P98170). Briefly: small molecules binding XIAP protein – biophysical, small-molecule microarray, fluorescence 635 nm, primary screen (AID 1181).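 Further: score merges 667 nm emission and signal to noise over triplicate slides.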 As to conditions: higher = more signal.
The subject of assay [11] is XIP peptide (Xip251-270) binding. Description: XIP fragment 251-270 binding compounds – biochemical, small-molecule microarray, fluorescence 635/667 nm, 0.1 µg/mL protein, primary screen (AID 1182). The conditions noted are these: fluorescent protein binding, 635 nm, higher = more signal, called active from +8 up or from −8 down.
Another assay deals with XIP peptide (Xip251-270). Description: compounds binding XIP fragment 251-270 – biochemical, small-molecule microarray, fluorescence 635/667 nm, 0.5 µg/mL protein, primary screen (AID 1183). As to conditions: fluorescence 635 nm, higher = more signal.
A short description of assay [12]: blood-stage malaria parasite viability loss – strain 3D7, DAPI fluorescence, 100 nL, primary screen (AID 1184).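 Further: parasites grown inside human red blood cells in medium with human serum.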 As to conditions: P. falciparum 3D7 growth, 3 d, higher = more signal.
Assay [13] has as its target Homeobox protein Hox-A13 (Mus musculus) (UniProt Q62424). Description: disruptors of Hoxa13 oligonucleotide interaction – biochemical, fluorescence polarization, labeled oligonucleotide, primary screen (AID 1185). As to conditions: Hoxa13:DNA binding, 15 min, higher = more signal, called active from +8 up or from −8 down. On the technique in general: Fluorescence polarisation rises when a labelled molecule tumbles more slowly, as on binding a larger partner.

The nature of assay [14]: blockers of DNA damage checkpoint Chk1 activation – imaging, HeLa, hydroxyurea, phospho-Chk1 antibody, percent positive cells, primary screen (AID 1186). As to conditions: hydroxyurea-induced phospho-Chk1 immunofluorescence imaging, higher = more signal.
A short description of assay [15]: blockers of DNA damage checkpoint Chk1 activation – imaging, HeLa, hydroxyurea, phospho-Chk1 nuclear intensity, primary screen (AID 1187). The conditions noted are these: hydroxyurea-induced phospho-Chk1 immunofluorescence imaging, higher = more signal.

The source made the active and inactive calls. Unless noted, how the calls were made is not given here.

Chain of Homeobox protein Hox-A13 (Mus musculus) (Q62424 whole entry, looked up): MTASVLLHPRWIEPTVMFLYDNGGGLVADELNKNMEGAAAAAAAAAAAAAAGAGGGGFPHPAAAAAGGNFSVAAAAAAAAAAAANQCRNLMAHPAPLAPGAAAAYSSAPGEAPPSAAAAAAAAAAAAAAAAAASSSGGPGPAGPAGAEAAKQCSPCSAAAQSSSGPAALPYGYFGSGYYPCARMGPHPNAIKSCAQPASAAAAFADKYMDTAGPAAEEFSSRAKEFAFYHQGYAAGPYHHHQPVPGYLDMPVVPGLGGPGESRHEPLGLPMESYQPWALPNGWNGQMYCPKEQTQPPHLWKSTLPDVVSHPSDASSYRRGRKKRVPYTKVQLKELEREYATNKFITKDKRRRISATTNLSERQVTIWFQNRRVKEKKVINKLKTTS
Chain of Dihydroorotate dehydrogenase (quinone), mitochondrial (Plasmodium falciparum (isolate 3D7)) (Q08210 whole entry, looked up): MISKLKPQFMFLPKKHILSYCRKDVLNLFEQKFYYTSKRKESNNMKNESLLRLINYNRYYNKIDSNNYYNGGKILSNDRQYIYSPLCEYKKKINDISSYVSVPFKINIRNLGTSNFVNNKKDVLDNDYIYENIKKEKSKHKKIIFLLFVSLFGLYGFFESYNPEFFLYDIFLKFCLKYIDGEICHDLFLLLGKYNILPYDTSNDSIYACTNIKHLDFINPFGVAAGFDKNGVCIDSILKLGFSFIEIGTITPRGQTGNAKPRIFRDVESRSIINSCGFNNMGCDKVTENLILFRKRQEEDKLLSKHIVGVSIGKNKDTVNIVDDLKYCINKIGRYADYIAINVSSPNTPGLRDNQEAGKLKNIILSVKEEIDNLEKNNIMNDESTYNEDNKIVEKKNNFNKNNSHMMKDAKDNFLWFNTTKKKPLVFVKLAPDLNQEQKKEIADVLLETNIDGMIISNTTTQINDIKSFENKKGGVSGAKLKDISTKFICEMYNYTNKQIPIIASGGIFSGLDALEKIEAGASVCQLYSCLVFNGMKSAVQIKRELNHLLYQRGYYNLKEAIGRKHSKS
Chain of E3 ubiquitin-protein ligase XIAP (Homo sapiens) (P98170 whole entry, looked up, the tested form may be a part): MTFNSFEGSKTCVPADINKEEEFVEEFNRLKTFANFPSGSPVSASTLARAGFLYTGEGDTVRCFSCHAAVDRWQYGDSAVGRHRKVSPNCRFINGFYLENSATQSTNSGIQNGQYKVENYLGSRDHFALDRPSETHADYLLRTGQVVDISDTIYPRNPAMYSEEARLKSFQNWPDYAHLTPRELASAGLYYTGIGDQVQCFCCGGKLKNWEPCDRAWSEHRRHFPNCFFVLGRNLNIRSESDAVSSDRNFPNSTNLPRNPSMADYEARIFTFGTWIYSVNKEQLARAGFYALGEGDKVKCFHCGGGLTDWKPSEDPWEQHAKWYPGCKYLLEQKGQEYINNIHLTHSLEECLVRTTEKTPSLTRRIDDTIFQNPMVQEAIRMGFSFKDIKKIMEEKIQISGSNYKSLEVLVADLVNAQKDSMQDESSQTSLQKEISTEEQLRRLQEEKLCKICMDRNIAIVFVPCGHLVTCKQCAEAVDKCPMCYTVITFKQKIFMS

On to `CC(C)(C)OC(=O)CC[C@]1(C(=O)NCCN2CCOCC2)N=C(c2ccc(OCCCO)cc2)O[C@H]1c1ccccc1`, for which the z-score in [1] was -0.385; in assay [2], 0.26 (inactive); in assay [3], 0.0457 (inactive); in [5], -0.347 (inactive); in [6], 0.574 (inactive); in assay [7], -0.0656 (inactive). Besides, the z-score in [8] is -0.448 (inactive); in assay [9], 0.13; in [12], 0.207; in assay [13], -4.62 (inactive); in assay [14], -0.103 (inactive); in assay [15] it was 0.201 (inactive). For the same molecule, the composite z-score was -1.63 (inactive) in [4], -0.031 in assay [10], 0.471 (inactive) in assay [11] and 0.598 in the assay with XIP peptide (Xip251-270).

As to `CCCCN1CC=CC23O[C@@H]4C=CCOC(=O)[C@@H]4[C@H]2C(=O)N(C(C)CO)[C@@H]3C1=O` (stereo partly specified), the z-score in [1] was -0.0023; in assay [2], 0.15 (inactive); in [3] it was -0.536 (inactive); in [5], -0.456 (inactive); in assay [6] it was -0.938 (inactive); in assay [7], -0.338 (inactive). For the same molecule, the z-score in assay [8] is -0.478 (inactive); in [9], -0.784; in [12], 1; in assay [13], -5.05 (inactive); in [14] it was -0.525 (inactive); in [15], -0.392 (inactive). Further, the composite z-score is -1.49 (inactive) in assay [4], -0.0525 in assay [10], -0.161 (inactive) in assay [11] and -1.06 with XIP peptide (Xip251-270).

Regarding `C=CC[C@]1(C(=O)N(C)C)N=C(c2ccc(OCCCO)cc2)O[C@H]1c1ccccc1N=[N+]=[N-]`, the z-score in [1] is 0.146; in assay [2], 0.136 (inactive); in assay [3], -1.54 (inactive); in assay [5], 0.286 (inactive); in assay [6], 0.446 (inactive); in assay [7], -0.0751 (inactive). In addition, the z-score is -0.179 (inactive) in assay [8]; -1.32 in assay [9]; -1.8 in [12]; -3.37 (inactive) in assay [13]; -0.22 (inactive) in assay [14]; -0.0961 (inactive) in assay [15]. Further, the composite z-score in assay [4] is 0.25 (inactive); in assay [10] it was 0.121; in assay [11] it was 0.845 (inactive); with XIP peptide (Xip251-270) it was 0.382.

Take `COCCCNC(=O)[C@@]1(Sc2ccc(C)cc2)CC(=O)N(C2Cc3ccccc3C2)[C@@H]1c1ccc(CO)cc1I`: the z-score is -0.0076 in assay [1]; -2.87 (inactive) in assay [2]; -2.79 (inactive) in assay [3]; 0.196 (inactive) in assay [5]; -0.429 (inactive) in assay [6]; -0.0635 (inactive) in assay [7]. Besides, the z-score in assay [8] was 0.0605 (inactive); in assay [9] it was -2.31; in assay [12], 0.701; in assay [13], -2.28 (inactive); in [14], 0.542 (inactive); in [15], 0.94 (inactive). Moreover, the composite z-score in assay [4] was -0.591 (inactive); in assay [10] it was 0.108; in assay [11], 0.0203 (inactive); with XIP peptide (Xip251-270) it was -0.314.

As to `CN1C(=O)C2C(C1=O)C1C=C(c3ccc(CO)cc3)C2C(c2cccs2)N1Cc1cccc(OC(F)(F)F)c1` (stereo unspecified), the z-score was -0.153 in [1]; -2.49 (inactive) in assay [2]; -2.06 (inactive) in assay [3]; -0.387 (inactive) in assay [5]; 0.476 (inactive) in assay [6]; -0.383 (inactive) in [7]. The z-score in assay [8] is -0.319 (inactive); in assay [9], -1.08; in assay [12], -3.19; in assay [13], -8.09 (active); in [14], -0.384 (inactive); in assay [15], -0.0226 (inactive). Moreover, the composite z-score was -1.6 (inactive) in assay [4], 0.214 in assay [10], 0.94 (inactive) in assay [11] and 0.591 in the assay with XIP peptide (Xip251-270).

`COc1cc(CO)cc(I)c1O[C@H]1C=C(C(=O)NCCO)C[C@@H](N(Cc2ccc(F)cc2)C(=O)C2CCCO2)[C@@H]1O` (stereo partly specified): the z-score was 0.266 in assay [1]; -1.96 (inactive) in assay [2]; 0.695 (inactive) in assay [3]; 0.507 (inactive) in assay [5]; -0.254 (inactive) in assay [6]; 2.94 (inactive) in assay [7]. Besides, the z-score in assay [8] was 2.03 (inactive); in assay [9], 0.562; in [12], 0.463; in [13] it was -4.27 (inactive); in assay [14] it was 0.36 (inactive); in assay [15], 0.824 (inactive). In addition, the composite z-score in assay [4] is -0.737 (inactive); in assay [10] it was -0.165; in assay [11], -0.192 (inactive); in the assay on XIP peptide (Xip251-270) it was -0.318.
